The supplement of paper PMC12669032
A number with no mark means an inactive call.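 Rule for the calls: active = AUC reduced over 20% with Padj below 0.05 in at least 2 of 3 replicates; inactive = otherwise.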

What was measured:
Roseburia intestinalis = experiment: growth AUC relative to DMSO control (median of replicates) (fraction); higher = more growth (less inhibition), active = hit call of the paper; conditions: 20 µM; 24 h
How it was run: (§1)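 Gut bacteria were grown singly in mGAM at 37 °C without oxygen, from OD600 0.05, alongside 20 µM compound in 1% DMSO, and OD600 was read each hour for 24 h. Area under the growth curve was normalised to the median of solvent-only wells per plate, or to row and column medians on the industrial chemical plate. The minimum OD was set to 0 beforehand, and the reported value is the median of three biological replicates grown on separate days.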

Streptococcus salivarius = experiment: as above; conditions: 20 µM; 24 h
How it was run: as §1

CCC([O-])=C1C(=O)CC(C(=O)[O-])CC1=O.[Ca+2] (centres undefined)
growth AUC (Roseburia intestinalis): 1.12
growth AUC (Streptococcus salivarius): 0.917

NC(=O)C1CO1 (centres undefined)
growth AUC (Roseburia intestinalis): 0.855
growth AUC (Streptococcus salivarius): 1.01

C[S+](C)CCC(=O)O.[Cl-]
growth AUC (Roseburia intestinalis): 1.01
growth AUC (Streptococcus salivarius): 0.994

COCCOc1ccccc1S(=O)(=O)NC(=O)Nc1nc(OC)nc(OC)n1
growth AUC (Roseburia intestinalis): 0.907
growth AUC (Streptococcus salivarius): 0.98

CCOC(=O)Nc1cccc(OC(=O)Nc2cccc(C)c2)c1
growth AUC (Roseburia intestinalis): 0.912
growth AUC (Streptococcus salivarius): 0.971

C[C@@]1(c2ccccc2)NC(=O)N(Nc2ccccc2)C1=O
growth AUC (Roseburia intestinalis): 0.958
growth AUC (Streptococcus salivarius): 1.02

NC(=O)c1c(Cl)cccc1Cl
growth AUC (Roseburia intestinalis): 0.906
growth AUC (Streptococcus salivarius): 0.991

Br[C@@H]1CC[C@H](Br)[C@H](Br)CC[C@@H](Br)[C@@H](Br)CC[C@H]1Br
growth AUC (Roseburia intestinalis): 0.962
growth AUC (Streptococcus salivarius): 0.868

CN(C)C(=O)Nc1ccccc1
growth AUC (Roseburia intestinalis): 0.983
growth AUC (Streptococcus salivarius): 0.969

CCCCCCCCc1c(CC)nc2ncnn2c1N
growth AUC (Roseburia intestinalis): 0.948
growth AUC (Streptococcus salivarius): 0.985

CCS(=O)(=O)c1nnc(N(C)C(=O)NC)s1
growth AUC (Roseburia intestinalis): 1
growth AUC (Streptococcus salivarius): 0.99

CSC(=O)c1cccc2nnsc12
growth AUC (Roseburia intestinalis): 0.953
growth AUC (Streptococcus salivarius): 0.968

CCNc1nc(N)nc(Cl)n1
growth AUC (Roseburia intestinalis): 1.01
growth AUC (Streptococcus salivarius): 1.03

O=C(O)c1ccc(Cl)cc1Cl
growth AUC (Roseburia intestinalis): 0.997
growth AUC (Streptococcus salivarius): 1

CC(=O)CC(c1ccccc1)c1c(O)c2ccccc2oc1=O (centres undefined)
growth AUC (Roseburia intestinalis): 0.952
growth AUC (Streptococcus salivarius): 1

CCOC(=O)C(C)Oc1ccc(Oc2nc3ccc(Cl)cc3o2)cc1 (racemic)
growth AUC (Roseburia intestinalis): 1.02
growth AUC (Streptococcus salivarius): 1.01

c1ccc(Sc2ccccc2)cc1
growth AUC (Roseburia intestinalis): 1.13
growth AUC (Streptococcus salivarius): 0.994

CC(C)([CH2][Sn]([CH2]C(C)(C)c1ccccc1)([CH2]C(C)(C)c1ccccc1)[O][Sn]([CH2]C(C)(C)c1ccccc1)([CH2]C(C)(C)c1ccccc1)[CH2]C(C)(C)c1ccccc1)c1ccccc1
growth AUC (Roseburia intestinalis): 1.02
growth AUC (Streptococcus salivarius): 0.972

S=C([S-])NCCNC(=S)[S-].[Zn+2]
growth AUC (Roseburia intestinalis): 0.975
growth AUC (Streptococcus salivarius): 0.97

CCCCCC(C)OC(=O)COc1ccc(Cl)c2cccnc12 (centres undefined)
growth AUC (Roseburia intestinalis): 0.931
growth AUC (Streptococcus salivarius): 0.877

COC(=O)C(C)Oc1ccc(Oc2ccc(C(F)(F)F)cn2)cc1 (centres undefined)
growth AUC (Roseburia intestinalis): 0.956
growth AUC (Streptococcus salivarius): 0.96

CCc1cccc(C)c1N(COC(C)C)C(=O)CCl
growth AUC (Roseburia intestinalis): 1.01
growth AUC (Streptococcus salivarius): 1.01

CCCCOCCOC(=O)COc1ccc(Cl)cc1Cl
growth AUC (Roseburia intestinalis): 0.941
growth AUC (Streptococcus salivarius): 0.948

COCC(=O)N(c1c(C)cccc1C)C(C)C(=O)O (centres undefined)
growth AUC (Roseburia intestinalis): 1.01
growth AUC (Streptococcus salivarius): 1.01

CCNc1nc(NC(C)(C)C)nc(OC)n1
growth AUC (Roseburia intestinalis): 1.05
growth AUC (Streptococcus salivarius): 1

O=C1NC(=O)c2ccccc21
growth AUC (Roseburia intestinalis): 1.11
growth AUC (Streptococcus salivarius): 1

O=c1oc(-c2ccccc2)nc2ccccc12
growth AUC (Roseburia intestinalis): 0.979
growth AUC (Streptococcus salivarius): 0.981

Nc1ccc(S(=O)(=O)Nc2cnc3ccccc3n2)cc1
growth AUC (Roseburia intestinalis): 0.991
growth AUC (Streptococcus salivarius): 1.03

O=C(O)COc1cc(N2C(=O)C3=C(CCCC3)C2=O)c(F)cc1Cl
growth AUC (Roseburia intestinalis): 0.987
growth AUC (Streptococcus salivarius): 0.977

COc1cc(OC)nc(NC(=O)NS(=O)(=O)c2c(Cl)nc3ccccn23)n1
growth AUC (Roseburia intestinalis): 1
growth AUC (Streptococcus salivarius): 1.05

N#Cc1cc(Cl)c(O)c(Cl)c1
growth AUC (Roseburia intestinalis): 1.08
growth AUC (Streptococcus salivarius): 1.02

CCCCCCCCCCCC[N+](C)(C)Cc1ccc(CC)cc1.[Cl-]
growth AUC (Roseburia intestinalis): 0.0285 (active)
growth AUC (Streptococcus salivarius): 1.03

CCSC(=O)N(CC)CC
growth AUC (Roseburia intestinalis): 1.06
growth AUC (Streptococcus salivarius): 0.954

CCNc1nc(NCC)nc(OC)n1
growth AUC (Roseburia intestinalis): 0.993
growth AUC (Streptococcus salivarius): 1.01

Cc1cc(C)c(C2=C(O)C3(CCCC3)OC2=O)c(C)c1
growth AUC (Roseburia intestinalis): 1.02
growth AUC (Streptococcus salivarius): 0.985

CCOC(=O)/C(Cl)=C/c1cc(N2C(=O)C3=C(CCCC3)C2=O)ccc1Cl
growth AUC (Roseburia intestinalis): 0.981
growth AUC (Streptococcus salivarius): 0.96

COC(=O)C(C)Oc1ccc(Oc2ncc(C(F)(F)F)cc2Cl)cc1 (centres undefined)
growth AUC (Roseburia intestinalis): 1.01
growth AUC (Streptococcus salivarius): 0.954
